# The campaign covered roughly 310,000 compounds. About 14,000 (4.5%) showed an effect of 50% or more. The effect is printed as a negative number. The sample as a whole holds a higher share of strong results than the screen did.
# Target: human ether-à-go-go-related gene (hERG) potassium channel (human, UniProt Q12809)
# Experiment: primary screen, population patch clamp on CHO cells stably expressing hERG; higher = less effect of the substance
# 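Further: peak tail current of the secondary pulse compared with the same well before compound.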
# Chain of human ether-à-go-go-related gene (hERG) potassium channel (Q12809 whole entry, looked up): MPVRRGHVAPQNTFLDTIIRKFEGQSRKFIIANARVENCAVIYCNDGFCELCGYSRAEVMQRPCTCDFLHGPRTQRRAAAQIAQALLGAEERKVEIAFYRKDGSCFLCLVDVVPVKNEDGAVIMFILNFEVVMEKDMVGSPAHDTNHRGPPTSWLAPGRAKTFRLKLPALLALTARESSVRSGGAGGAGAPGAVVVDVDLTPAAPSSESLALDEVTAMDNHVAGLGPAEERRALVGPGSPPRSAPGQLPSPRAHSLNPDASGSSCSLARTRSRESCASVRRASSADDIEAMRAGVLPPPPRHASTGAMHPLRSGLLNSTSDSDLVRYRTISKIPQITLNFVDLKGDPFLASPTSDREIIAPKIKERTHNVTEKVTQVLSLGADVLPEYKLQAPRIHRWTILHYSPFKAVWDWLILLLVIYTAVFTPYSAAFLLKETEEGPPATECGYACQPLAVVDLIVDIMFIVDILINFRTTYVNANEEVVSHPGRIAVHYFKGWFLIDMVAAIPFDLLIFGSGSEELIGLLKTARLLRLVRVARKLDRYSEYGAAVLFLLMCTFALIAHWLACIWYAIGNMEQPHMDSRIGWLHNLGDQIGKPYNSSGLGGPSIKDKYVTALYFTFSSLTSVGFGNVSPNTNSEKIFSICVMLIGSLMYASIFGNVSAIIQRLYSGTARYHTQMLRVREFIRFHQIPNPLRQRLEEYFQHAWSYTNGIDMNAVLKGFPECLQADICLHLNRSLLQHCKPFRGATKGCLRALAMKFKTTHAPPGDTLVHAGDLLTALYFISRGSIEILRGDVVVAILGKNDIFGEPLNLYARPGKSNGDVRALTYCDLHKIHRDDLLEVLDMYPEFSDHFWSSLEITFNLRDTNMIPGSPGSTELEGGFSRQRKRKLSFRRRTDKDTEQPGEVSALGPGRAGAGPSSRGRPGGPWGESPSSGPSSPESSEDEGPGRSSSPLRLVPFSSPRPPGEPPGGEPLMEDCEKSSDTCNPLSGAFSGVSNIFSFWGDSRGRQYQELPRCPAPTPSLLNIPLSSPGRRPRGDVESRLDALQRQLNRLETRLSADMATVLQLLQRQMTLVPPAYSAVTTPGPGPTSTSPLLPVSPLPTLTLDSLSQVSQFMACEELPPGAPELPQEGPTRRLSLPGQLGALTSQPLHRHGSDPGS
row,Structure (SMILES),"hERG current change (%, negative = inhibition) at 10uM [%]"
1,Cc1ccc(S(=O)(=O)n2cnc3cc([N+](=O)[O-])ccc32)cc1C,-19.9
2,Cc1ccc2c(c1)[C@@H]1CN(C)CC[C@@H]1N2C(=O)Nc1cccc(C(F)(F)F)c1,-38.5
3,Cc1nc(NNC(=O)c2ccccc2)cc(-c2ccccc2)n1,3.7
4,CCOC(=O)C1CCN(C(=O)Cn2c(=O)c3cccn3c3cccnc32)CC1,3.76
5,CCCCCCC/C=N/Nc1nnc(Cc2ccccc2)c(=O)[nH]1,33.2
6,CCc1ccccc1NS(=O)(=O)c1cc(C)ccc1OC,-5.89
7,CC(Oc1cc2oc(=O)c3c(c2cc1Cl)CCCC3)C(=O)NCc1ccncc1 (stereo not shown),-41.8
8,COc1ccc(N2CCN(S(=O)(=O)c3c(C)noc3/C=C/N(C)C)CC2)cc1,-0.914
9,COCC(C)n1c(C)cc(C(=O)CSc2cc(C)c3ccccc3n2)c1C (stereo not shown),4.64
10,NS(=O)(=O)c1ccc(CNS(=O)(=O)c2ccc3ccccc3c2)cc1,1.74
11,Cc1ccccc1NC(=O)c1ccc(CN2CCc3ccccc3C2)cc1,-16.4
12,COc1ccc(-n2nc(C(=O)NCC(=O)NCCCN3CC(C)CC(C)C3)c3ccccc3c2=O)cc1Cl (stereo not shown),-62.3
13,C[C@H]1CCC(=O)N([C@H](CSc2ccc(Br)cc2)Cc2ccccc2)CC1,7.31
14,CN1CCN(C(=O)/C(=C\c2cccs2)NC(=O)c2ccco2)CC1,-67.4
15,N#C/C(=C\C=C\c1ccccc1)c1nc(-c2ccc3c(c2)OCO3)cs1,-3.96
16,COc1ccc(CC(=O)Nc2c3c(nn2-c2cccc(Cl)c2)CS(=O)C3)cc1 (stereo not shown),-37.1
17,O=C(O)c1cccc(Cn2c(Cl)c(/C=N/NC(=O)c3ccccc3O)sc2=O)c1,12.6
18,COc1ccc(-c2cc(-c3ccccc3)n3ncnc3n2)cc1,-60.9
19,CC(C1CC2CCC1C2)N1CC(O)=C(c2nc3ccccc3[nH]2)C1=N (stereo not shown),-17.9
20,COc1cc(OC)c(/C=N/NC(=O)c2ccc(Cn3nc([N+](=O)[O-])cc3C)cc2)c(OC)c1,-37.1

row,Structure (SMILES),"hERG current change (%, negative = inhibition) at 10uM [%]"
1,Cc1ccccc1OCCCC(=O)Nc1ccc(Br)cc1,5.24
2,O=C(Cc1ccccc1)Nc1ccccc1N1CCCC1,9.76
3,Cc1nc2cc(F)ccc2n1C1CCN(Cc2nnnn2CCc2ccccc2)CC1.Cl,-65.7
4,COc1ccccc1NS(=O)(=O)c1cc(-c2cc(C)no2)ccc1OC,-5.52
5,Cc1ccc(COc2coc(CN3CCN(C(=O)c4ccco4)CC3)cc2=O)cc1,-48.4
6,CC(C)(C)c1ccc(C(=O)NNC(=O)CCc2ccccc2)cc1,7.16
7,CSc1nc(-c2ccccc2)c(C#N)c(=O)[nH]1,-5.88
8,Cc1ccc(NC2CCCN(C(=O)c3cccc(-c4ncc[nH]4)c3)C2)cc1C (stereo not shown),3.23
9,COc1ccc(NC(=O)C/C(C)=N/NC(=O)C(=O)NC2CCCCC2)c(OC)c1,-8.46
10,COc1ccccc1NC(=O)Nc1nc(CC(=O)Nc2ccc(F)cc2)cs1,-1.25
11,CN(C)c1ccc(/C=N/NC(=O)CCCO)cc1,24.4
12,O=c1oc2ccccc2c2c1ncn2-c1ccccc1,-11.8
13,O=C(C1=C[C@@H](C2CC2)C[C@@H](OCc2ccc(CO)cc2)O1)N1CCN(Cc2ccc3c(c2)OCO3)CC1,-51.7
14,CC1CCCN(CCCNC(=O)CCn2nc(-c3ccccc3)ccc2=O)C1 (stereo not shown),-39
15,O=C(Nc1ccc2nc3n(c(=O)c2c1)CCCC3)c1cccc(F)c1,-43.9
16,O=c1c2ccccc2c(C=NCCCN2CCOCC2)c(O)n1Cc1ccccc1,-47.7
17,Cc1c(C(=O)NN2CCOCC2)oc2ccccc12,16.5
18,COc1ccccc1NC(=O)c1ccc(C)c(S(=O)(=O)N2CCCCC2)c1,-8.22
19,CC(C)N(Cc1nccn1C)C(=O)c1cc(COc2ccc(-n3cncn3)cc2)on1,-51.5
20,Cc1ccc(C[n+]2c(-c3ccc(C)cc3)cc(-c3ccc(C)cc3)cc2-c2ccc(C)cc2)cc1.[O-][Cl+3]([O-])([O-])[O-],-75.6

row,Structure (SMILES),"hERG current change (%, negative = inhibition) at 10uM [%]"
1,O=C(O)CCCCCCCCCCP(=O)(c1ccccc1)c1ccccc1,-7.05
2,COc1cccc(CN(C)C(=O)Nc2cccc(C(F)(F)F)c2)c1OC,-4.73
3,CC(Sc1ccc(Cl)cc1)C(=O)NCC(c1ccco1)N1CCCCC1 (stereo not shown),-54.1
4,CCOC(=O)CSc1nnc(CNC(=O)c2ccc(OC)cc2OC)n1C,-18.4
5,CCN(CC)CCN(C(=O)CN1C(=O)c2ccccc2C1=O)c1nc2cc3c(cc2s1)OCO3.Cl,-17.8
6,CC(CCN1C(Nc2ccccc2)=NC[C@@H]1Cc1ccccc1)c1ccccc1 (stereo partly shown),-74.8
7,O=C(NCCN1C(=O)S/C(=C\c2ccc(OC(F)F)cc2)C1=O)[C@@H]1CCCN1C(=O)c1cccs1,-63.5
8,CNC(=S)Nc1cccc(S(=O)(=O)NC2=NCCC2)c1,-7.6
9,Cc1ccc2c(cnn2C(=O)CCCC(=O)NC(C)c2ccccc2)c1 (stereo not shown),-5.97
10,CC(C)Oc1cccc(C(=O)NC(=S)Nc2cccc(NC(=O)c3ccccc3Cl)c2)c1,-11.9
11,CC(C)Cn1c(N)c(C(=O)COC(=O)c2cc(-c3ccccc3)nc3ccccc23)c(=O)n(C)c1=O,-8.18
12,COc1ccc(-c2nn(-c3ccccc3)cc2/C=C2/SC(=S)N(CCCC(=O)O)C2=O)c(C)c1,26
13,CN1CCN(c2ccc(S(=O)(=O)N3CCOCC3)cc2NC(=O)CCc2ccccc2)CC1,-8.75
14,COc1ccc(C(=O)OCn2nnc3ccccc3c2=O)cc1,-10.4
15,c1ccc2sc(-c3ccc4c(c3)OCO4)nc2c1,-3.16
16,CCc1noc(C)c1C(=O)Nc1nc(-c2cccs2)cs1,-57
17,CC(C(=O)Nc1cccc([N+](=O)[O-])c1)N1CCN(C/C=C/c2ccccc2)CC1 (stereo not shown),-75.6
18,Cc1onc(-c2c(F)cccc2Cl)c1C(=O)c1ccccc1O,-0.367
